# Assay results published in PubChem BioAssay AID431 (Sanford-Burnham Center for Chemical Genomics, 2006).
# Screen size: about 63,000 compounds; about 1,100 (1.7%) were called active. Many of the other results were omitted from the sample, so actives are more common in it than they were. Entries with a potency or affinity are not part of this list. Unmarked numbers belong to inactive results.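 The calls were made as follows: active = compounds whose percent cytotoxicity in the single-dose primary screen, scaled between solvent and toxic-drug controls, exceeds 50; inactive = the rest.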
# Experiment: viability loss of HPDE-C7K cells – cell-based, fluorescence, HTS, primary screen (AID 431);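 also: 0% = DMSO solvent wells and 100% = doxorubicin-treated wells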
# Conditions: HPDE-C7K KRASV12 cells, Alamar Blue viability, 48 h; at 10 µM; hits give high values
row,Structure (SMILES),cytotoxicity
1,CCC(=O)N(CCc1ccccc1C)Cc1cc2cc3c(cc2[nH]c1=O)OCO3,-20.6%
2,CCCCCOC(=O)c1[nH]c2c(c1C)C(=O)CC(c1ccco1)C2 (centres undefined),51.4% (active)
3,CCN1CCN(Cc2cc(=O)oc3ccc(Cl)cc23)CC1,-11%
4,COc1ccc(C2C(C#N)=C(C)NC3=C2C(=O)c2ccccc23)cc1 (centres undefined),53.8% (active)
5,Cc1cccc(NC(=O)c2cc3c(n(-c4ccccc4)c2=O)CCCC3=O)n1,20%
6,CC(C)CCn1c(NCCc2ccccc2)nc2c1c(=O)n(C)c(=O)n2C,0.9%
7,CC1(N2CCOCC2)CC2(O)C(=[N+]1[O-])CCc1c2no[n+]1[O-] (centres undefined),58.3% (active)
8,COC(=O)c1ccc(C)c(NS(=O)(=O)c2ccc(OC)cc2)c1,65.2% (active)
9,COc1cccc(C=NCCNC(=O)c2nonc2N)c1O,-2.1%
10,CCn1c2ccccc2c2cc(NC(=O)N3CCOCC3)ccc21,-7.1%
11,O=C(Nc1cc(C(F)(F)F)ccc1N1CCOCC1)c1ccco1,-2.4%
12,O=C(CSc1n[nH]c(-c2ccncc2)n1)NC1CCS(=O)(=O)C1 (centres undefined),-7.5%
13,Cc1ccc(S(=O)(=O)c2c(C)nn(C(C)(C)C)c2OC(=O)c2ccco2)cc1,5.7%
14,O=C(O)c1cc(-c2ccccc2)nc2ccccc12,2%
15,COc1ccc(NC(=O)C(c2ccccc2)N(C)C(=O)c2cnccn2)cc1 (centres undefined),-2.6%
16,O=C1CC(c2cccs2)c2cc3c(cc2N1)OCCO3 (centres undefined),2.9%
17,O=C(Nc1ccc(-c2noc(CCc3ccccc3)n2)cc1)c1cccnc1,47%
18,COC(=O)c1cn(CC(=O)N2CCCCCC2)c2ccccc12,3.6%
19,CCn1cc(C(=O)N=c2sc3ccccc3n2C)c(=O)c2ccc(C)nc21,-2%
20,CCCCc1ccc(NC(=O)COCC)cc1,-2.8%
21,OC(COc1ccc(Cl)c2ccccc12)CN1CCN(c2ccccn2)CC1 (centres undefined),18.3%
22,C=C(C)COc1ccc(-c2nc(N)ncc2Oc2ccc(OC)cc2)c(O)c1,-0.9%
23,CSCSC1=C(C#N)C(c2ccccc2Cl)C(C(C)=O)=C(C)N1 (centres undefined),23.4%
24,CCOC(=O)c1c(C)[nH]c(C(=O)OC/C(O)=C(\C#N)c2nc3ccccc3[nH]2)c1C,81.8% (active)
25,Cc1cc(C(=O)Nc2sc3c(c2C#N)CCC3)no1,36.4%
26,CCN1CCN(Cc2nc(N)nc(Nc3ccc(C)c(C)c3)n2)CC1,-24.7%
27,CCCn1c(=N)n(CC(O)COc2cccc(C)c2)c2ccccc21 (centres undefined),12.4%
28,CCOc1cc(-c2nc(-c3ccc(C)nc3OC)no2)cc(OCC)c1OCC,-15%
29,CCOc1cc(CNc2ncnc3nc[nH]c23)ccc1OC,6.5%
